Screening results deposited in PubChem by National Center for Advancing Translational Sciences (NCATS).
Rows were chosen to be rich in hits. Some 14% of all compounds tested hit in one or more screens of this group.
Sm TGR inh = inhibitors of Schistosoma mansoni thioredoxin glutathione reductase. purified TGR, DTNB reduction, TNB absorbance 405 nm. Potency, µM (doses to about 114 µM), for the others: at the top dose activity change, negative = inhibition, usual class: inhibitors. 3% of 360,000 active; further: potency means the concentration at half of the fitted maximal effect; nearly all actives have a fitted effect of over 60% in size
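First, TGR (20 nM dispensed) and NADPH were mixed with compound. Second, a 15 min room-temperature incubation followed. Third, further NADPH and then DTNB were added to start the reaction. Finally, TNB absorbance was monitored kinetically.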
Giardia FBPA inh = Giardia lamblia aldolase inhibition; A8B2U2; purified Giardia FBPA; Potency, µM (top dose mostly 59.6 µM), for inactives: at the highest dose activity, negative = inhibition, hits mostly inhibitors; 0.71% of 290,000 active; further: potency means the concentration at half of the fitted maximal effect; nearly all actives have a fitted effect of over 55% in size
Target sequence (A8B2U2 whole entry, looked up): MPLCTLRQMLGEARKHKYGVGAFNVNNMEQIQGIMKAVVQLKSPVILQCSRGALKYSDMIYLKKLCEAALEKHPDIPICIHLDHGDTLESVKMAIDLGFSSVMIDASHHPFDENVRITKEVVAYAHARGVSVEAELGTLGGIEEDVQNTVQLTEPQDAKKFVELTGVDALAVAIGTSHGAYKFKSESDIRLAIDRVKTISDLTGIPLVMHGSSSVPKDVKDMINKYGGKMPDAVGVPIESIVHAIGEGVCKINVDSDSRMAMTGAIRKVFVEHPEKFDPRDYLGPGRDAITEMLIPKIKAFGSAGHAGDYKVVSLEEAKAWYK
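40 nM FBPA preincubated 10 min at RT with compound (up to 57.5 uM final), then substrate plus GAPDH/TPI/NAD/arsenate coupling and diaphorase/resazurin added. Fluorescence read after 20 min at RT, 525/598 nm.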
Pf growth 48h = P. falciparum growth inhibition at 48 hours (one generation); Potency, µM (doses to about 28.7 µM), inactives show top-dose activity change, negative = inhibition, usual class: inhibitors; 5.9% of 310,000 active; P. falciparum luciferase growth in erythrocytes, 48 h; further: potency means the concentration at half of the fitted maximal effect
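Firefly luciferase activity from engineered P. falciparum reports growth; inhibitors lower the luminescent signal. Cultures contained 2% hematocrit erythrocytes at 0.1% final parasitemia.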
Pf growth 96h = P. falciparum growth inhibition at 96 hour, primary screen for plastid delayed-death inhibitors. P. falciparum luciferase reporter growth, 96 h. Potency, µM (titrated, usually from 28.7 µM), inactives show at the highest dose activity change, negative = inhibition, most hits filed as inhibitors. 6.9% of 320,000 active. AID 504834; further: potency means the concentration at half of the fitted maximal effect
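P. falciparum expressing integrated firefly luciferase grown in erythrocytes (2% hematocrit, 0.05% parasitemia final) with compounds for 96 hours at 37 C, 5% CO2. Growth inhibition read as loss of luminescence after adding luciferase detection reagent.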
HCMV inh = human cytomegalovirus inhibition | HFF cells, HCMV-luciferase reporter, 72 h; stronger effect = lower value | activity change, negative = inhibition, % at 57.5 µM | 4.5% of 410,000 active; in the data active means activity change below about -60%; inconclusive means no clear call, values can overlap the other calls; inactive means above about -39%
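Two-dose cell screen: HFF monolayers treated with compounds and infected with luciferase-expressing HCMV at 1 PFU/cell, 72 h at 37C, then lysed for luciferase measurement.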
Starred values were filed as active, the others as inactive; ? = inconclusive; . = no result given; [ ] = another dose, or the depositor's remark. Unless noted, the call rests on the fitted dose curve; in most records, active means well fitted curve in the direction sought with a large enough effect; inconclusive means small, poorly fitted or top-dose-only effect, or another doubt; inactive means no such curve, though single readings can be large; an effect the other way counts as inactive or inconclusive. On the % scale 0 is the no-effect control and ±100 the full control effect.

SMILES	Sm TGR inh	Giardia FBPA inh	Pf growth 48h	Pf growth 96h	HCMV inh
COc1ccc(OC)c(CCNC(=O)CCc2cn(C)c3ccccc23)c1	1%	-3%	-3%	1%	-34
Cc1nn(Cc2ccccc2Cl)c2sc(C(=O)Nc3ccccc3N3CCOCC3)cc12	7%	-1%	?	?	?
CCOc1ccc(CC(=O)Nc2c(C(N)=O)oc3ccccc23)cc1OCC	1%	6%	?	12µM*	25
Cc1ccc(CN2C(=O)COCc3cc(-c4cccc(CO)c4)ccc32)cc1	.	.	.	.	-10
Cc1ccccc1-c1cncnc1NCc1cccnc1	.	17%	.	.	.
Cc1ccc2oc(-c3cc(NC(=O)c4ncn[nH]4)ccc3O)nc2c1	-3%	7%	23%	?	-26
CCC(C)CCCCC(=O)NC(CCN)C(=O)NC(C(=O)NC(CCN)C(=O)NC1CCNC(=O)C(C(C)O)NC(=O)C(CCN)NC(=O)C(CCN)NC(=O)C(CC(C)C)NC(=O)C(Cc2ccccc2)NC(=O)C(CCN)NC1=O)C(C)O (centres undefined)	.	9%	3%	-29%	.
CCc1nc(SCC(=O)N2CCCC2)c2c(=O)n(C)c(=O)n(C)c2n1	4%	.	-3%	-14%	5
Cc1cccc(C2C=C(c3ccc(C)c(C)c3)Nc3nnnn32)c1 (centres undefined)	40µM*	.	.	.	25
Cc1ccc(CNCc2cc3c(C(C)(C)C)nn(-c4ccccc4)c3[nH]c2=O)cc1	-29%	17%	0.37µM*	.	?
CCCCC(c1nnnn1CS(=O)(=O)c1ccc(C)cc1)N1CCN(c2ccccc2)CC1 (centres undefined)	56%	7%	13µM*	.	-32
Cc1nn2c(NCc3ccccn3)c3c(nc2c1-c1ccccc1)CCC3	25µM*	-8%	?	4.7µM*	-83*
Cc1cc(C(=O)CSc2nnc(-c3ccc(F)cc3)o2)c(C)n1CC1CCCO1 (centres undefined)	-16%	-18%	-6%	13µM*	?
COc1ccc(N2CCN(c3ncnc4c3nc3n4CCCCC3)CC2)cc1	-12%	.	.	.	-27
C=CCn1c(SCc2nc3ccccc3c(=O)[nH]2)nc2ccccc2c1=O	-7%	-6%	?	.	-61*
COc1ccc(Cl)cc1C(=O)NCC(c1ccco1)N1CCCC1 (centres undefined)	-23%	-1%	?	4.1µM*	38
Cc1ccc(Nc2nc(N)nc(CN3CCN(Cc4ccc5c(c4)OCO5)CC3)n2)cc1	-20%	10%	10µM*	.	-29
Cn1cc(CNCc2ccc(OC(F)(F)F)cc2)c(-c2ccc3c(c2)OCCO3)n1	6%	0%	-13%	?	-81*
O=C(C[n+]1cc(Br)cc(Br)c1)c1ccccc1	11µM*	-3%	13%	0.17µM*	84
CC(C)[C@@H](CC(=O)N[C@@H]1CCNC[C@H]1C(=O)N[C@H](CC(=O)N[C@@H](CCC(=O)O)CC(=O)O)Cc1c[nH]c2ccccc12)NC(=O)C[C@H](Cc1ccccc1)NC(=O)[C@@H]1CNCC[C@H]1N	.	7%	.	.	.
CN(C)c1ccc(N=Nc2ccccc2C(=O)OCC(=O)NCC2CCCCC2)cc1	-16%	-3%	?	0%	-61*
Cc1ccc2nc3c(c(N)c2c1)CCN3c1ccccc1	-33%	?	?	?	16
CCC(=O)Nc1ccc(Cl)c(NC(=S)NC(=O)COc2ccc(Cl)cc2)c1	-8%	0%	33%	1.9µM*	5
CCCCCOC(=O)Cc1c(C)nc(-c2ccccc2)[nH]c1=O	7%	8%	1.9µM*	?	9
CN(CC(=O)Nc1cccc(F)c1)CC(=O)N1CCc2ccccc21	-8%	.	-29%	-24%	5
SMILES	Sm TGR inh	Giardia FBPA inh	Pf growth 48h	Pf growth 96h	HCMV inh
CC12CCC3c4ccc(O)cc4CCC3C1CCC2=O (centres undefined)	-10%	6%	?	?	-34
CC(C)Oc1ccc(CNC(=O)Nc2ccc3c(c2)N(C)C(=O)c2ccccc2S3)cc1	1%	.	.	.	-76*
CSc1oc(-c2ccco2)nc1S(=O)(=O)c1ccccc1	35µM*	-6%	.	1%	-34
COc1ccccc1OCC(=O)NNc1c2ccccc2nc2ccccc12	3%	11%	4.1µM*	2%	-92*
O=C(O)c1cc(-c2ccc3ccccc3n2)nc2ccccc12	4%	?	57%	175%	131
C=CCn1c(SCc2ccccc2C#N)nnc1-c1cc(Br)ccc1O	-9%	-5%	2.3µM*	-1%	7
O=C(C1=C(O)C(=O)N(CCN2CCOCC2)C1c1cccnc1)c1cc2ccccc2o1 (centres undefined)	?	-1%	57%	.	-14
CC1CC(C)(C)NC(=S)N1CCC(=O)N1CCc2ccccc21 (centres undefined)	0%	-3%	?	?	-24
CC(=O)N1CCN(c2ccc(NCc3ccc(Br)o3)cc2)CC1	?	.	?	?	-62*
Cc1cc(C)cc(OCC(=O)Nc2nc(-c3ccccn3)cs2)c1	-6%	.	?	?	-22
O=C(CC1Nc2ccccc2NC1=O)NCC1COc2ccccc2O1 (centres undefined)	-24%	-19%	12µM*	11%	.
COc1cc(/C=C/C(=O)c2ccc(NS(=O)(=O)c3ccc(C)cc3)cc2)ccc1OC(F)F	7%	12%	15µM*	?	-71*
O=S1(=O)CCOC[C@H](Cc2ccccc2)N1Cc1ccc(F)cc1	.	.	.	.	-67*
COc1ccc(OC)c(C=C2CCc3ccccc3C2=O)c1	.	.	.	.	-96*
COc1ccc(C=C(C#N)C(=O)c2ccccc2)cc1	.	.	.	.	42
O=C(Nc1ccncc1)c1cc([N+](=O)[O-])ccc1Cl	.	2%	.	.	.
FC(F)(F)c1cccc(NC(=S)NNC(=S)Nc2ccc(Cl)cc2)c1	11%	-13%	?	12µM*	.
CC(=O)C[C@H](O)CC(=O)[C@@H]1OC(=O)CCCCCCc2ccccc21	-1%	.	58%	67%	54
C[C@H]1CN([C@@H](C)CO)C(=O)CCCn2cc(nn2)CO[C@@H]1CN(C)C(=O)c1ccccc1	.	.	.	.	22
COc1ccc(CN2C(=O)CSCC2(C)C(=O)Nc2c(C)cccc2C)cc1OC (centres undefined)	.	.	.	.	57
O=C1NC(=O)/C(=C/c2ccccc2Cl)N1	-15%	-20%	.	?	-28
COc1ccc(CCNC(=O)NC2CCCCC2)cc1OC	2%	0%	16%	-3%	25
